Compound activity deposited in PubChem by National Center for Advancing Translational Sciences (NCATS).
TDP-43 rescue: TDP-43 toxicity inhibition in yeast. hit rate 0.45% among 45,000. Potency, µM (doses to about 46.1 µM), hits mostly activators. yeast TDP-43 toxicity rescue, BacTiter-Glo growth, 24 h; active = well fitted activation curve with a large enough effect; note: 0% is about no effect; nearly all actives have a fitted effect of over 55% in size
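TDP-43-expressing yeast, pregrown in raffinose, seeded at OD600 0.02 in galactose medium with compound for 24 hr at 30 deg C. Growth read by BacTiter-Glo luminescence, so rescue of toxicity appears as activation.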
An asterisk follows results filed as active; i = inactive. The full list was thinned out, with hits kept by preference. Potency is the fitted concentration of half-maximal effect.

SMILES	TDP-43 rescue
Cc1ccc(CN2C(=O)C(O)(CC(=O)c3ccc(C)cc3)c3ccccc32)cc1 (stereo not drawn)	i
COc1ccc(S(=O)(=O)N2CCN(C(=O)c3cc4c(s3)CCC4)CC2)cc1	i
COC(=O)c1cc(C(=O)Nc2ccc(Cl)cn2)cc([N+](=O)[O-])c1	i
COC(=O)Oc1ccc(/C=C/C(=O)OC(C)C)cc1OC(=O)OC	14.1µM*
Cc1ccc(F)cc1C(=O)N1CCOCC1c1cc(C(=O)Nc2ccccc2)no1 (stereo not drawn)	i
COc1ccc(C2CC(c3cccs3)=NN2C(=O)c2ccc(Br)o2)cc1 (stereo not drawn)	i
CCc1nc2c(OCCOc3ccccc3)cccn2c1N(C)C(=O)c1ccc(C)cc1	i
Cc1sc(NC(=O)c2ccco2)nc1-c1ccccc1	12.6µM*
CC(=O)c1ccc2c(c1)OCCOCCOc1ccccc1OCCOCCO2	15.8µM*
CC1(C(=O)NS(=O)(=O)c2ccc(C#N)cc2)CCN1C(=O)Cc1ccc(Cl)cc1Cl (stereo not drawn)	i
CC(OC(=O)c1cnc2ccccc2n1)c1ccccc1Cl (stereo not drawn)	i
CC(=O)c1c(C)[nH]c(C(=O)CSc2nnc(-c3ccco3)o2)c1C	i
CC1(C)O[C@H]2[C@@H](O1)[C@@H](C(=O)Nc1cc(F)ccc1F)O[C@@H]1OC(C)(C)O[C@@H]12	i
CC(C)c1cccc(-c2csc(C(C)(O)c3ccccc3)n2)c1 (stereo not drawn)	i
O=C(NCCc1ccccn1)c1cc2ccccc2o1	i
C=CCN=c1scc(-c2ccc(F)cc2)n1/N=C/c1ccccn1	11.2µM*
O=C(CN1C(=O)NC2(CCOc3ccccc32)C1=O)NCC(F)(F)F (stereo not drawn)	i
O=C(NNC(=S)NC(=O)c1ccc(F)cc1)c1cccnc1	i
Cc1ccc2nc(COC(=O)c3ccc(Cl)nc3)cc(=O)n2c1	i
C/C(=N\Nc1ccc(C(=O)O)cc1)c1ccc2c(c1)Nc1ccccc1S2	11.2µM*
O=[N+]([O-])c1cccc(/C=N/n2cnnc2)c1	i
COc1ccc(CN2C[C@@H](CO)O[C@@H](n3cnc4c(N5CCN(CCO)CC5)ncnc43)C2)cc1	i
CC1(Oc2cccc(F)c2)CCN(Cc2ccc(-c3ccccc3)o2)C1 (stereo not drawn)	i
COCc1cc(C)n(CC(=O)Nc2ccc(N3CCOCC3)c(Cl)c2)c(=O)c1C#N	i
CCc1nnc(SCc2cccc(Cl)c2)c2cc3sccc3n12	i
SMILES	TDP-43 rescue
CCOC(=O)N(C)c1c(CC)nc2c(OCc3ccc(Cl)cc3Cl)cccn12	i
COc1cc(NC(=O)Cn2c(=O)n(CC(=O)NCCc3ccc(OC)c(OC)c3)c(=O)c3sccc32)cc(OC)c1	i
COc1ccc(C(C)(O)c2nc(-c3ccc4c(c3)OCO4)cs2)cc1 (stereo not drawn)	12.6µM*
Cc1ccccc1CNC(=O)c1ccc2c(c1)N(Cc1ccccc1)CCS2	i
O=C(COC(=O)CSc1ccc2ccccc2c1Br)NC1CC1	22.4µM*
Cc1ccccc1S(=O)Cc1ccc(C(=O)N2CCN(c3cccc(C)c3C)CC2)o1 (stereo not drawn)	20µM*
COc1cccc2cc(C(=O)OCC(=O)NC3CCCC(C)C3C)c(=O)oc12 (stereo not drawn)	i
Nn1c(=O)c2ccccc2n2c(SCc3ccccc3)nnc12	i
NS(=O)(=O)c1ccc(CCNc2ccn3nc(-c4cccc(C(F)(F)F)c4)cc3n2)cc1	i
COc1ccc(CNC(=O)c2ccc3c(c2)N(Cc2ccccc2)C(=O)c2ccccc2S3(=O)=O)cc1	i
CCC(C)/C(C)=N/NC(=O)c1ccccc1OCCOc1ccccc1 (stereo not drawn)	i
COC(=O)Cc1ccc(OC2(C)CCN(Cc3csc4ccccc34)C2)cc1 (stereo not drawn)	i
COc1ccc(CNC(=O)c2ccc3nc(C)c(N(C)Cc4ccc(NC(C)=O)cc4)n3c2)cc1	i
COc1cc(-c2nc3nc(C)cc(C)n3c2Nc2ccc(Cl)cc2)ccc1O	i
